In PubChem BioAssay (NCATS):
Results filed as inconclusive are left out. Entries that show only a call come without a potency. The source made the active and inactive calls. Calls come from the whole dose curve; as a rule, active = well fitted curve in the direction sought with a large enough effect; inconclusive = small, poorly fitted or top-dose-only effect, or another doubt; inactive = no such curve, though single readings can be large; an effect the other way counts as inactive or inconclusive. Numbered stars: 1 amine (or outer) side, 2 acyl side, 3 side chain; on linkers, the order of the positions; unused ones are H or OH. Square brackets hold non-standard residues; d marks the D form. Peptide text beside a SMILES is read from it. X1 = CCCCCCCCCC(=O)[C@H](C(=O)[*:2])[C@@H]1CNC(=O)[C@@H](N[*:1])CS1

Columns and labels:
[1] = UWB1.289 Cancer Cell Toxicity qHTS against the NCATS CANVASS Library (AID 1347347); note: nearly all actives have a fitted effect of over 60% in size; note: potency is the fitted concentration of half-maximal effect
Outline: (§1)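 Following a 4 h pre-incubation of 1000 seeded cells, compounds were pinned in an 11-pnt dilution series and left for 72 h; viability then came from CellTiter-Glo.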

[2] = Panc-1005 Cancer Cell Toxicity qHTS against the NCATS CANVASS Library (AID 1347349); note: nearly all actives have a fitted effect of over 60% in size; note: potency is the fitted concentration of half-maximal effect
Outline: as §1

[3] = SW1088 Cancer Cell Toxicity qHTS against the NCATS CANVASS Library (AID 1347350); note: nearly all actives have a fitted effect of over 75% in size; note: potency is the fitted concentration of half-maximal effect
Outline: as §1

[4] = U-118MG Cancer Cell Toxicity qHTS against the NCATS CANVASS Library (AID 1347351); note: potency is the fitted concentration of half-maximal effect
Outline: as §1

[5] = A2780 Cisplatin Sensitive Ovarian Cancer Cell Toxicity qHTS against the NCATS CANVASS Library (AID 1347353); note: nearly all actives have a fitted effect of over 60% in size; note: potency is the fitted concentration of half-maximal effect
Outline: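 Cisplatin-sensitive A2780 ovarian cells (750/well) received compound in 11 concentrations, and were incubated 72 h at 37 °C. ATP content was measured by ATPLite luminescence; bortezomib served as control.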

[6] = UWB1.289-WTBRCA1 Cancer Cell Toxicity qHTS against the NCATS CANVASS Library (AID 1347354); note: potency is the fitted concentration of half-maximal effect
Outline: (§2)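 Toxicity was measured as CellTiter-Glo luminescence after 72 h exposure to an 11-point compound series. Compound was added to 1000 cells/well 4 h after seeding.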

[7] = HEK-293 Cancer Cell Toxicity qHTS against the NCATS CANVASS Library (AID 1347355); note: nearly all actives have a fitted effect of over 65% in size; note: potency is the fitted concentration of half-maximal effect; for outcome: series mostly up to about 46 µM
Outline: as §2

[8] = system: NAD(P)H diaphorase (Clostridium kluyveri); test: Diaphorse counterscreen qHTS: Assay Interference Panel against the NCATS CANVASS Library (AID 1347362)
Outline: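 Clostridium kluyveri diaphorase in PBS with 0.01% Tween-20 was preincubated 15 min at room temperature in the dark with compounds (11-point series). Resorufin fluorescence (ex 525/20, em 598/25) was read 5 min after adding resazurin/NADH.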

[9] = KB-8-5-11 Cancer Cell Toxicity qHTS against the NCATS CANVASS Library (AID 1347364); note: nearly all actives have a fitted effect of over 75% in size; note: potency is the fitted concentration of half-maximal effect
Outline: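 Viability read as CellTiter-Glo luminescence after 72 h at 37 °C, 5% CO2. 11-point compound series on 500 KB-8-5-11 cells/well in DMEM/10% FBS. Follow-up plating included 1 uM tariquidar in the medium.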

[10] = SDT Cancer Cell Toxicity qHTS against the NCATS CANVASS Library (AID 1347365); note: nearly all actives have a fitted effect of over 60% in size; note: potency is the fitted concentration of half-maximal effect
Outline: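 Cytotoxicity taken from CellTiterGlo ATP luminescence after 72 hr at 37C, 5% CO2. Canine glioma line SDT, 500 cells/well, treated at 11 concentrations; bortezomib dose series as control.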

[11] = target: Nuclear receptor subfamily 1 group I member 3 (Homo sapiens) (UniProt Q14994); test: qHTS for Constitutive Androstane Receptor (CAR) Antagonist screened against the NCATS CANVASS Library (AID 1347372); note: potency is the fitted concentration of half-maximal effect
Sequence of Nuclear receptor subfamily 1 group I member 3 (Homo sapiens) (Q14994 whole entry, looked up): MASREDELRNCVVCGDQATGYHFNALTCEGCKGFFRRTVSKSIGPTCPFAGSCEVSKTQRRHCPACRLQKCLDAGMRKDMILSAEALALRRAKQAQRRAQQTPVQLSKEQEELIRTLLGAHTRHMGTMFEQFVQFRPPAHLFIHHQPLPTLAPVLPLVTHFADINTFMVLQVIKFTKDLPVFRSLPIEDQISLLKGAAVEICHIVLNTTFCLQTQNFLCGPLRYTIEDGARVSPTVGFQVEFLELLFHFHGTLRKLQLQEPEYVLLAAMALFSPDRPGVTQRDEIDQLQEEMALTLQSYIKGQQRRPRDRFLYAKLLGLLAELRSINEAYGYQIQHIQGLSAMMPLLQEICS
Outline: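 Cells were seeded and left 4hr to attach, then received compound at 11 concentrations and 50 nM CITCO. Following 24hr incubation, fluorescence viability and luciferase luminescence were read sequentially.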

[12] = qHTS for Hypoxia signaling pathway (HIF-1) antagonists against the NCATS CANVASS Library (AID 1347374); note: nearly all actives have a fitted effect of over 60% in size; note: potency is the fitted concentration of half-maximal effect
Outline: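 Antagonism scored as loss of CoCl2-driven (60 uM stock added) HRE beta-lactamase signal, read by CCF4 FRET at 460/530 nm. Compounds were tested in an 11-point series on ME-180 reporter cells for 17 hrs at 37C, with parallel CellTiter-Glo cytotoxicity.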

[13] = DH5-alpha competent E. coli microbial cell viability qHTS against the NCATS CANVASS Library (AID 1347377); details: outcome: dose series up to 46.1 µM unless noted
Outline: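 Bacterial viability as ATP-dependent luminescence (BacTiter-Glo), read after overnight 37 °C exposure of DH5-alpha competent E. coli to compounds in 11-point titration.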

[14] = qHTS for H2AX Agonists against the NCATS CANVASS Library (AID 1347378);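 note: phospho-H2AX S139 level in CHO-K1 lysates by TR-FRET emission ratio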
Outline: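 CHO-K1, 1000 cells/well, o/n 37C; cpd several conc, 3 hr 37C, 0.76% DMSO; lyse 30 min RT; cryptate anti-pH2AX(S139) + d2 anti-H2AX, 24 hr RT; HTRF 665/620.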

[15] = qHTS for Activators of p53 Stress Response Pathway screened against the NCATS CANVASS Library (AID 1347388); note: potency is the fitted concentration of half-maximal effect
Outline: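 p53RE-bla HCT-116 cells (4000/well) were plated 5 h at 37C, exposed to compounds for 16 h at 37C over an 11-point concentration series, then loaded with CCF4 for 2 h at room temperature; 460/530 nm emission ratio read.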

[16] = qHTS assay for small molecule disruptors of mitochondrial membrane potential screened against the NCATS CANVASS Library (AID 1347389); note: nearly all actives have a fitted effect of over 60% in size; note: potency is the fitted concentration of half-maximal effect
Outline: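 Mitochondrial membrane potential in HepG2: 1 h compound treatment (11-point concentration series), 30 min m-MPI dye at 37C, then dual fluorescence of J-aggregates (ex 540/em 590) and monomers (ex 490/em 535); lower red/green ratio indicates depolarization.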

[17] = Secretion counterscreen for inhibitors of the SERCaMP assay screened against the NCATS CANVASS Library (AID 1347390);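 note: light from luciferase secreted into medium read as a measure of general secretion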; note: potency is the fitted concentration of half-maximal effect
Outline: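 SH-SY5Y-GLuc STOP cells; 4 h attach; cpds 0.001 - 77 uM (qHTS, 11 pts), 20 h 37C/5% CO2; coelenterazine in glow buffer; luminescence, 5 s exposure.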

[18] = qHTS for activators of dead-cell proteases activity screened against the NCATS CANVASS Library (AID 1347392);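 note: luminescence from protease leaking out of membrane-damaged cells cleaving impermeant substrate; rising signal means more cytotoxicity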; note: potency is the fitted concentration of half-maximal effect
Outline: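 Cytotoxicity in HepG2 cells was assessed by released protease cleaving AAF-aminoluciferin, with luminescence as signal. Exposure lasted 5 h at 37C across an 11-point series.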

[19] = qHTS for inhibitors of Wild type Zika virus screened against the NCATS CANVASS Library (AID 1347396);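 note: ATP luminescence of surviving cells so rescue from viral cell killing; series mostly up to about 46 µM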
Outline: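 Using ATP-based luminescence (CellTiter Glo), this screen scores rescue of Vero 766 cells from wild-type Zika killing at 72 h post-infection. Compounds are tested in a concentration series.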

[20] = system: Zika virus NS2B-NS3 protease (linked construct); test: Primary screen NINDS Rhodamine qHTS for Zika virus inhibitors (AID 1347160); note: nearly all actives have a fitted effect of over 55% in size; note: potency is the fitted concentration of half-maximal effect
Outline: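 Single-chain NS2B-NS3 protease, 25 nM, pH 8.0; compounds preincubated 15 min. Activity: Rhodamine110 release from 1.5 microM substrate over 15 min, room temperature, data fitted to 4-parameter Hill.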

| SMILES | Potency [1] | Potency [2] | Potency [3] | Potency [4] | Potency [5] | Potency [6] | Potency [7] | Potency [8] | Potency [9] | Potency [10] | Potency [11] | Potency [12] | outcome [13] | Potency [14] | Potency [15] | Potency [16] | Potency [17] | Potency [18] | Potency [19] | Potency [20] |
| --- | --- | --- | --- | --- | --- | --- | --- | --- | --- | --- | --- | --- | --- | --- | --- | --- | --- | --- | --- | --- |
| C[C@@H]1C(=O)[C@]23CC[C@H]1C[C@]21O[C@H]2C(C)(C)C=CC(=O)[C@@]23COC1=O | inactive | inactive | inactive | inactive | inactive | inactive | inactive | inactive | inactive | inactive | inactive | 23.6 µM (active) | inactive | inactive | inactive | inactive | inactive | inactive | inactive |  |
| CC1(C)CC[C@]2(C(=O)O)CC[C@]3(C)C(=CC[C@@H]4[C@@]5(C)C[C@@H](O)[C@H](O)C(C)(C)[C@@H]5CC[C@]43C)[C@@H]2C1 | 11.8 µM (active) |  | 14.9 µM (active) |  |  |  |  |  |  | inactive | inactive |  | inactive |  |  | inactive | inactive |  |  |  |
| CN1C(=O)C2C(N=CN2C)N(C)C1=O (centres undefined) | inactive | inactive | inactive |  | inactive | inactive | inactive | inactive | inactive | inactive | inactive | inactive | inactive | inactive | inactive | inactive | inactive | inactive | inactive |  |
| C=C(C)CC[C@H](Cc1c(O)cc(O)c2c1O[C@H](c1ccc(O)cc1O)CC2=O)C(=C)C |  |  | 21.1 µM (active) | inactive |  | inactive | inactive | inactive | inactive | inactive | inactive |  |  | inactive | inactive | 18.6 µM (active) |  | inactive | inactive | 19.6 µM (active) |
| CN1CCc2cc3c(c4c2[C@H]1[C@@H](O)c1ccccc1-4)OCO3 |  | 16.8 µM (active) | inactive | inactive |  | inactive | 23.5 µM (active) |  |  | 18.7 µM (active) | inactive | 11.8 µM (active) |  | inactive | 26.3 µM (active) | 11.7 µM (active) |  | inactive | inactive | 44 µM (active) |
| CCCCCCCCCC(=O)[C@@H]1C(=O)N[C@@H](CC(C)C)C(=O)N[C@H](C)C(=O)N2CCC[C@H]2C(=O)N[C@@H](C(C)C)C(=O)N[C@H]2CS[C@H]1CNC2=O (cyclo(L[dA]PV[X1])) | inactive | inactive |  | inactive | inactive | inactive | inactive |  | inactive |  | inactive | inactive |  | inactive | inactive | inactive | inactive | inactive |  |  |
| C=C(C)[C@@H]1CC[C@]2(C)CC[C@]3(C)[C@H](CC[C@@H]4[C@@]5(C)CC[C@H](O)C(C)(C)[C@@H]5CC[C@]43C)[C@@H]12 |  | inactive | inactive | inactive | inactive | inactive | inactive | inactive | inactive | inactive | inactive | inactive | inactive | inactive | inactive | inactive | inactive | inactive | inactive | inactive |
| O=C(O)CC1OCc2c(O)cccc21 (centres undefined) | inactive | inactive | inactive | inactive | inactive | inactive | inactive | inactive | inactive | inactive | inactive | inactive | inactive | inactive | inactive | inactive |  | inactive | inactive |  |
| O=C1CC(c2cc(O)cc(O)c2)Oc2cc(O)ccc21 (centres undefined) |  | inactive | inactive | inactive | 3.72 µM (active) | inactive |  |  | inactive |  | inactive | inactive | inactive |  | inactive | 7.41 µM (active) |  | inactive | inactive | 34.9 µM (active) |
| C/C=C/C[C@@H](C)[C@@H](O)[C@H]1C(=O)N[C@@H](CC)C(=O)N(C)CC(=O)N(C)[C@@H](CC(C)C)C(=O)N[C@@H](C(C)C)C(=O)N(C)[C@@H](CC(C)C)C(=O)N[C@@H](C)C(=O)N[C@H](C)C(=O)N(C)[C@@H](CC(C)C)C(=O)N(C)[C@@H](CC(C)C)C(=O)N(C)[C@H](C(C)C)C(=O)N1C |  |  |  |  |  |  |  |  |  |  |  |  |  |  |  |  |  |  |  | inactive |
| O=Cc1ccc2n1C[C@@]1(C[C@H](O)[C@H](O)CO1)OC2 |  |  | inactive | inactive | inactive |  | inactive | inactive | inactive | inactive | inactive | inactive | inactive | inactive | inactive | inactive | inactive | inactive | inactive | inactive |
| CC12C[C@]3(O)O[C@@H](O1)[C@]1(COC(=O)c4ccccc4)[C@@H]3CC21OC1OC(CO)C(O)C(O)C1O (some centres undefined) |  | inactive | inactive | inactive | inactive | inactive | inactive | inactive | inactive | inactive | inactive | inactive | inactive | inactive | inactive | inactive |  | inactive | inactive | inactive |
| CCCCCCCCCCCCCCC[C@H](O)C[C@@H](O)C[C@@H](O)C[C@@H](O)C[C@@H](O)C[C@H]1CC=CC(=O)O1 | 2.11 µM (active) | 1.88 µM (active) | 1.49 µM (active) | 2.11 µM (active) | 0.743 µM (active) | 3.34 µM (active) | 5.26 µM (active) | inactive | 6.62 µM (active) | 2.96 µM (active) | 8.31 µM (active) |  | inactive |  | inactive |  | 8.6 µM (active) | 13.2 µM (active) |  |  |
| C/C=C1/CC[C@@H]2c3[nH]c4ccccc4c3CCN2C1 |  |  | inactive | inactive | inactive | inactive |  | inactive | inactive | inactive | inactive | inactive | inactive | inactive | inactive | inactive | inactive | inactive | inactive |  |
